Test results from PubChem BioAssay AID1159580 (chemical genetic matrix, 2015).
Several values for one entry are separate records, joined by “and”; a condition that tells them apart may be missing. Identical values can stand only once. Among all 5,500 compounds or so, about 2,000 (36%) were called active. About 18% were inconclusive and are not listed. No stated cut-off is given here; in the data, active means normalized growth mostly below about 0.91 (no sharp cut-off); inconclusive means no clear call, values can overlap the other calls; inactive means mostly above about 0.92. This is one part of the list.

Experiment: chemical genetic growth profiling, strain panel (AID 1159580);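 further: tested at 20 µM; growth read once vehicle control cultures reached saturation at 30 °C; 1 = growth at the plate median or of vehicle wells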
Details: S. cerevisiae deletion strains, growth OD

Measured: normalized growth

CC(=O)O[C@H]1C[C@@H](OC(C)=O)C(C)(C)C2CC(=O)[C@]3(C)C(CC[C@@]4(C)[C@H](C(=O)O)OC(=O)C5OC543)[C@]21C (stereo partly specified)
inactive: locus YAL021C, strain ccr4, stronger effect = lower value 0.96 | locus YAL026C, strain drs2, stronger effect = lower value 0.98 | locus YAL030W, strain snc1, stronger effect = lower value 1.02 | locus YBL061C, strain skt5, stronger effect = lower value 0.995 | locus YBR009C, strain hhf1, stronger effect = lower value 0.988 | locus YBR021W, strain FUR4, stronger effect = lower value 1.03 | locus YBR023C, strain chs3, stronger effect = lower value 1.01 | locus YBR171W, strain sec66, stronger effect = lower value 0.984 | locus YBR229C, strain ROT2, stronger effect = lower value 0.964 | locus YBR231C, strain swc5, stronger effect = lower value 0.988 | locus YBR279W, strain paf1, stronger effect = lower value 1.01 | locus YCL011C, strain gbp2, stronger effect = lower value 0.982 | locus YCL016C, strain dcc1, stronger effect = lower value 0.974 | locus YCL029C, strain bik1, stronger effect = lower value 0.979 | locus YCL061C, strain MRC1, stronger effect = lower value 0.987 | locus YCL069W, strain vba3, stronger effect = lower value 0.991 | locus YCR088W, strain abp1, stronger effect = lower value 1 | locus YDL005C, strain med2, stronger effect = lower value 0.966 | locus YDL035C, strain GPR1, stronger effect = lower value 0.977 | locus YDL040C, strain nat1, stronger effect = lower value 0.995 | locus YDL074C, strain BRE1, stronger effect = lower value 1.04 | locus YDL101C, strain DUN1, stronger effect = lower value 0.991 | locus YDL134C, strain PPH21, stronger effect = lower value 1.05 | locus YDL185W, strain tfp1, stronger effect = lower value 0.965 | locus YDL192W, strain arf1, stronger effect = lower value 0.968 | locus YDR001C, strain nth1, stronger effect = lower value 0.994 | locus YDR069C, strain doa4, stronger effect = lower value 0.994 | locus YDR101C, strain arx1, stronger effect = lower value 0.983 | locus YDR137W, strain rgp1, stronger effect = lower value 0.991 | locus YDR159W, strain sac3, stronger effect = lower value 1.03 | locus YDR162C, strain NBP2, stronger effect = lower value 1.01 | locus YDR195W, strain ref2 0.936 | locus YDR297W, strain sur2, stronger effect = lower value 0.993 | locus YDR318W, strain mcm21, stronger effect = lower value 0.987 | locus YDR334W, strain swr1, stronger effect = lower value 0.976 | locus YDR335W, strain msn5, stronger effect = lower value 0.987 | locus YDR388W, stronger effect = lower value 0.989 | locus YDR392W, strain spt3, stronger effect = lower value 1 | locus YDR502C, strain sam2, stronger effect = lower value 1.02 | locus YEL003W, strain gim4, stronger effect = lower value 0.994 | locus YEL037C, strain rad23, stronger effect = lower value 0.995 | locus YEL061C, strain CIN8 (second series), stronger effect = lower value 0.993 | locus YEL061C, strain CIN8, stronger effect = lower value 0.979 | locus YER015W, strain faa2, stronger effect = lower value 0.987 | locus YER016W, strain bim1, stronger effect = lower value 0.987 | locus YER110C, stronger effect = lower value 0.979 | locus YER111C, strain swi4, stronger effect = lower value 0.987 | locus YER155C, strain BEM2 (second series), stronger effect = lower value 0.992 | locus YER155C, strain BEM2, stronger effect = lower value 0.996 | locus YER167W, strain BCK2, stronger effect = lower value 0.988 | locus YFR010W, strain ubp6, stronger effect = lower value 1.02 | locus YGL078C, strain dbp3, stronger effect = lower value 1.02 | locus YGL086W, strain mad1, stronger effect = lower value 1 | locus YGL167C, strain pmr1, stronger effect = lower value 0.993 | locus YGL173C, strain kem1, stronger effect = lower value 0.997 | locus YGL227W, strain vid30, stronger effect = lower value 0.993 | locus YGL240W, strain doc1, stronger effect = lower value 0.974 | locus YGL248W, strain PDE1, stronger effect = lower value 1.01 | locus YGL253W, strain hxk2, stronger effect = lower value 0.988 | locus YGR135W, strain pre9, stronger effect = lower value 1.06 | locus YGR252W, strain gcn5, stronger effect = lower value 1.07 | locus YHR013C, strain ard1, stronger effect = lower value 0.97 | locus YHR027C, strain rpn1, stronger effect = lower value 0.988 | locus YHR030C, strain SLT2, stronger effect = lower value 0.981 and 1.01 | locus YHR079C, strain IRE1 (second series), stronger effect = lower value 0.983 | locus YHR079C, strain IRE1, stronger effect = lower value 1.03 | locus YHR094C, strain hxt1, stronger effect = lower value 0.992 | locus YHR129C, strain ARP1, stronger effect = lower value 0.987 | locus YHR142W, strain chs7, stronger effect = lower value 0.98 | locus YHR200W, strain rpn10, stronger effect = lower value 1.02 | locus YIL066C, strain RNR3, stronger effect = lower value 0.957 | locus YIL073C, strain SPO22, stronger effect = lower value 0.996 | locus YIL125W, strain kgd1, stronger effect = lower value 0.992 | locus YIR030C, strain dcg1, stronger effect = lower value 0.986 | locus YJL092W, strain hpr5, stronger effect = lower value 0.994 | locus YJL095W, strain BCK1 (second series), stronger effect = lower value 0.983 | locus YJL095W, strain BCK1, stronger effect = lower value 1.08 and 1.01 | locus YJL115W, strain asf1, stronger effect = lower value 0.978 | locus YJL129C, strain trk1, stronger effect = lower value 0.987 | locus YJL134W, strain LCB3, stronger effect = lower value 0.978 | locus YJL154C, strain vps35, stronger effect = lower value 0.978 | locus YJL164C, strain tpk1, stronger effect = lower value 1.02 | locus YJL166W, strain qcr8, stronger effect = lower value 0.977 | locus YJL168C, strain set2, stronger effect = lower value 0.996 | locus YJL187C, strain SWE1 (second series), stronger effect = lower value 1.01 | locus YJL187C, strain SWE1, stronger effect = lower value 0.984
